This is a sample that favours compounds with a hit; in the whole collection about 3.1% have one here.
CASP6 VEID inh – caspase-6 (human) enzyme inhibition. P55212. purified caspase-6, Z-VEID-R110 cleavage fluorescence. inhibition, % at 12.5 µM. 0.53% of 350,000 active. AID 686996;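 active means mean inhibition across replicates at least about 35%, with every replicate also reaching that limit, limit read from the data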;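 further: 0% = median of neutral control wells and 100% = no fluorescence left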
Target sequence (P55212 24-179 limits assumed): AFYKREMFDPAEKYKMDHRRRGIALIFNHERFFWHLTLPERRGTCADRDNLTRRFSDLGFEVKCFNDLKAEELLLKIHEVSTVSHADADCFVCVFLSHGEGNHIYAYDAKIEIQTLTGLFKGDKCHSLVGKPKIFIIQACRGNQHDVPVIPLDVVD
Target sequence (P55212 194-293 limits assumed): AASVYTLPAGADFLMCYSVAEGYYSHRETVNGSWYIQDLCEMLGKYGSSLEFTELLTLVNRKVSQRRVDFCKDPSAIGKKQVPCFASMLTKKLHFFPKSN
ERAP1 HTS inh – blocks human ERAP1 aminopeptidase activity | 0.15% of 340,000 active | inhibition, % at 10.7 µM | recombinant ERAP1, Leu-AMC fluorescence, 60 min | Q9NZ08 | AID 652197;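 active means mean replicate inhibition of at least 30%, or all replicates individually reaching that 30% level; inactive means mean below 30% and not every replicate reaching it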;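 further: 0% = neutral control wells and 100% = L-leucinethiol positive control wells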
SIRT5 block – sirtuin-5 (human) deacylase inhibition; Q9NXA8; Purified SirT5, succinyl-peptide AMC, trypsin-coupled fluorescence; inhibition, % at 15 µM; 1.1% of 330,000 active; in the data active means inhibition above about 15%
Target sequence (Q9NXA8 whole entry, looked up): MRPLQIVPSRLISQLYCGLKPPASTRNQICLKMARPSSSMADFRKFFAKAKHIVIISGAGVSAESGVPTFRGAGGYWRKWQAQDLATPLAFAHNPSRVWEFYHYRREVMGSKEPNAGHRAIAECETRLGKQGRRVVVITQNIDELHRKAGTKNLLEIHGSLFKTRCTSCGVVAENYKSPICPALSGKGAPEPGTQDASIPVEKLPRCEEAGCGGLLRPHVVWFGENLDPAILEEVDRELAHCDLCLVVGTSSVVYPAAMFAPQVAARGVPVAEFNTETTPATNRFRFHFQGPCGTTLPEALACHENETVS
FGF22 binding – FGF22 (human) thermal shift binding | activity (Tm shift, normalised), % at 9.99 µM | Q9HCT0 | AID 651658 | 1.5% of 340,000 active | recombinant FGF22 thermal shift, SYPRO orange fluorescence; percent of sucrose octasulfate shift, DMSO zero;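 active means mean Tm shift, scaled 0 neutral to 100 positive control, at about 1.3% or above, every replicate too, limit read from the data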
* = called active by the depositor; · = no result shown; ! = repeats disagree.

SMILES | CASP6 VEID inh | ERAP1 HTS inh | SIRT5 block | FGF22 binding
CC(C)(C)c1cc(CCC(=O)Nc2ccncc2)cc(C(C)(C)C)c1O | -68 | -2 | -5 | 18*
CCOC(=O)[C@@H]1[C@H]2COc3cc(OC)ccc3[C@@H]2N2C(=O)N(c3ccc(F)cc3)C(=O)[C@]12C | 9 | 6 | -1 | 44*
Cc1ccccc1OCc1csc(N)n1 | 0 | -1 | -4 | 43*
COc1ccccc1CNc1nc(Nc2ccccc2-n2cccn2)c2sccc2n1 | 43* | 2 | -1 | 0
O=C(NN=Cc1ccccc1O)C1CC1 | 0 | 0 | · | 43*
CCOC(=O)C1=C(C)N=c2sc(=Cc3cc(Cl)c(OCC(=O)O)c(Cl)c3)c(=O)n2C1c1cccc(OC)c1 (stereo not given) | 38* | -53 | 5 | 1
C[C@H]1CN([C@@H](C)CO)C(=O)c2cc(NC(=O)Nc3cccc4ccccc34)ccc2O[C@H]1CN(C)C(=O)Nc1ccc(C(F)(F)F)cc1 | -3 | -2 | 0 | 0
CCCNC(=O)C[C@@H]1CC[C@H]2[C@H](COc3ccc(NC(=O)Nc4c(C)noc4C)cc3C(=O)N2C)O1 | 0 | 1 | -6 | 0
CCOC(=O)c1ccc(NC(=S)NCc2ccccc2)cc1 | 1 | 0 | 0 | 0
CC(C)C#Cc1cnc2c(c1)C(=O)N([C@H](C)CO)C[C@H](C)[C@@H](CN(C)C(=O)c1cccnc1)O2 | 0 | -1 | -4 | 0
COc1ccccc1N1N=C(c2ccc([N+](=O)[O-])cc2)CC1c1ccccc1 (stereo not given) | -3 | -2 | 1 | 2.7*
CCNS(=O)(=O)c1c(C)cc(C)c(N(C)S(=O)(=O)c2ccccc2)c1C | -5 | 2 | 14 | 43*
OC[C@H]1[C@@H](c2ccc(-c3cccc(F)c3)cc2)[C@H]2CN(CCC(F)(F)F)CCCCN21 | 4 | -1 | 24* | 0
CC(C)CC#Cc1ccc2c(c1)O[C@H](CN(C)C(=O)C1CCCCC1)[C@H](C)CN([C@@H](C)CO)S2(=O)=O | 0 | -3 | 22* | 0
COc1ccc2c3c(n(C)c2c1)[C@@H](CO)N(C(=O)Nc1ccc(F)cc1)CC31CCN(S(=O)(=O)c2cccs2)CC1 | 2 | 1 | 0 | 0
CCC(CC)CN1CCC(CN2C(=S)NC[C@@H]2[C@@H](C)CC)CC1 | -15 | 0 | 19* | 0
O=C(Nc1ccc(O)c2c(=O)cc(-c3ccccc3Cl)oc12)c1cccc(Cl)c1 | 3 | · | · | 0
O=C(NC1=NCCS1)c1ccccc1OCc1ccccc1Cl | 0 | -1 | 0 | 44*
COc1ccc(S(=O)(=O)N(C)C[C@@H]2OCCCC[C@H](C)Oc3ccc(NC(=O)c4ccncc4)cc3C(=O)N([C@H](C)CO)C[C@H]2C)cc1 | 2 | -2 | 1 | 0
CCCNC(=O)N(C)C[C@@H]1Oc2cc(C#C[C@@H](C)O)ccc2S(=O)(=O)N([C@@H](C)CO)C[C@@H]1C | · | · | -5 | 0
CCOC(=O)N1CCC(NC(=O)Cn2nc(-c3ccccc3)ccc2=O)CC1 | -1 | 7 | 18* | 0
COc1ccc(S(=O)(=O)N(C)C[C@@H]2OCCCC[C@@H](C)Oc3ccc(NC(=O)Nc4ccc(F)cc4)cc3C(=O)N([C@@H](C)CO)C[C@@H]2C)cc1 | 1 | 0 | 17* | -1
COC(=O)C1=C(C)N(Cc2ccccc2)C(=NCc2ccccc2)N[C@H]1c1cccc(F)c1 | 6 | 53* | -2 | 45*
O=C(CC1CC1)Nc1ccc2c(c1)[C@H]1C[C@H](CC(=O)N3CCOCC3)O[C@H](CO)[C@H]1O2 | · | · | · | 0
C[C@@H]1CN([C@H](C)CO)C(=O)c2cccc(NC(=O)c3ccncc3)c2O[C@H]1CN(C)S(C)(=O)=O | 3 | -2 | 36* | 0
SMILES | CASP6 VEID inh | ERAP1 HTS inh | SIRT5 block | FGF22 binding
O=C(N/N=C/c1ccc[nH]1)c1ccc(O)cc1 | 4 | 1 | 6 | 1
C[C@@H]1CCCCO[C@@H](CN(C)C(=O)c2ccccc2)[C@@H](C)CN([C@@H](C)CO)C(=O)c2cc(NS(C)(=O)=O)ccc2O1 | 3 | 1 | -1 | ·
CN1c2ccc(Br)cc2[C@H]2[C@H](CCN2C(=O)Nc2cc(F)ccc2F)[C@H]1CO | -3 | -1 | 1 | -1
CC(=O)N(C)C[C@H]1Oc2cc(-c3cncnc3)ccc2S(=O)(=O)N([C@@H](C)CO)C[C@H]1C | 0 | 0 | 13 | 0
Cc1ccc(C2c3c(-c4ccccc4)n[nH]c3C(=O)N2c2ccccc2)cc1 (stereo not given) | -2 | 1 | 3 | 0
C[C@@H]1CN([C@@H](C)CO)C(=O)c2cc(NC(=O)c3ccncc3)ccc2O[C@@H](C)CCCCO[C@H]1CN(C)Cc1ccccc1 | 0 | -2 | -6 | 0
CC(C)CC#Cc1ccc2c(c1)O[C@@H](CN(C)C(=O)c1cccc(F)c1)[C@@H](C)CN([C@@H](C)CO)S2(=O)=O | -6 | 1 | 5 | -1
O=C(O)CSc1ccc(Oc2ccc(SCC(=O)O)cc2)cc1 | 2 | 7 | 3 | 43*
CCc1ccc(C2C3=C(CCCC3=O)OC3=C2C(=O)CCC3)cc1 | -8 | 0 | -4 | 43*
Cn1c(N)c(N=O)c(=O)n(C)c1=S | 60* | 1 | 3 | 0
O=C(NC(=S)NCc1ccc(Cl)cc1Cl)c1ccco1 | -1 | 0 | · | 43*
CSc1ccccc1NC(=O)CN(C)C(=O)COc1cccc2cccnc12 | 45* | 2 | 0 | 0
O=C1CN(S(=O)(=O)Cc2ccccc2)C[C@@H]2[C@@H](c3ccc(C#Cc4ccc(F)cc4)cc3)[C@H](CO)N12 | -2 | -3 | 9 | ·
COCC(=O)Nc1ccc2c(c1)C(=O)N(C)C[C@H](OC)[C@H](C)CN(C(=O)CC1CC1)[C@@H](C)CO2 | 0 | 0 | 4 | 0
COCC#Cc1cnc2c(c1)C(=O)N([C@@H](C)CO)C[C@@H](C)[C@@H](CN(C)Cc1ccccc1F)O2 | 0 | 2 | -1 | 0
C=CCn1c(SCc2ccc(Cl)cc2)nc2cc(C(=O)N3CCC(C(N)=O)CC3)ccc2c1=O | -4 | 4 | 1 | 21*
C[C@H](CO)N1C[C@H](C)[C@@H](CN(C)Cc2ccc(C(F)(F)F)cc2)Oc2ccc(NC(=O)CCCCCC(=O)Nc3ccccc3N)cc2C1=O | -2 | 0 | · | 0
Fc1cccc(C2NN=C(c3ccccc3)S2)c1 (stereo not given) | -2 | -1 | 1 | 44*
CN1C(=O)c2cc(NC(=O)c3cccc(F)c3)ccc2OC[C@H]2O[C@H](CC(=O)N3CCc4ccccc4C3)CC[C@@H]21 | -3 | 1 | -2 | 0
CCC(=O)Nc1ccc2c(c1)C(=O)N(C)C[C@@H](OC)[C@H](C)CN(C(=O)c1ccc(F)cc1)[C@@H](C)CO2 | 1 | 1 | 0 | 0
CCC(Sc1nc(C)cc(=O)[nH]1)C(=O)Nc1sc2c(c1C#N)CCCC2 (stereo not given) | 4 | 1 | -2 | 0
O=C(NCc1ccco1)c1ccc(Br)c(S(=O)(=O)N2CCCCC2)c1 | 72* | -2 | -3 | ·
COCCn1c(N)c(N(Cc2ccccc2)C(=O)C2=COCCO2)c(=O)[nH]c1=O | 4 | 58* | -3 | 0
CCCCN(C(=O)c1cc(-c2ccco2)nc2ccccc12)c1c(N)n(CCC)c(=O)[nH]c1=O | 28 | 1 | -5 | 0
Cc1ccc(S(=O)(=O)Nc2ccc3c(c2)C(=O)N(C)[C@H]2CC[C@@H](CC(=O)O)O[C@@H]2CO3)cc1 | 1 | -2 | 0 | 0
C[C@@H]1CN([C@@H](C)CO)C(=O)c2cccc(NC(=O)c3ccc(-c4nccs4)cc3)c2O[C@@H]1CN(C)Cc1ccc(Oc2ccccc2)cc1 | -1 | -6 | 12 | 0
Cc1ccc(C)c(SCC(=O)OCC(=O)c2ccco2)c1 | 54* | 8 | -1 | ·
